Source: PubChem BioAssay (EPA / NIEHS)
Active and inactive are the calls of the source. The calls were made as follows: active = hit-call score of the fitted dose curve at least 0.9, where 1 is the maximum; inactive = score below 0.9.

assay: APR_HepG2_MitoMass_24hr: Apredica 24-hour HepG2 Assay for Mitochondrial Mass (AID 2282912); settings: high-content imaging, actives raise or lower the signal
Procedure: APR_HepG2_24hr is a cell-based, multiplexed-readout assay that uses HepG2, a human liver cell line, with measurements taken at 24 hours after chemical dosing in a 384-well plate.APR_HepG2_MitoMass_24hr is one of 10 assay component(s) measured or calculated from the APR_HepG2_24hr assay. It is designed to make measurements of cell phenotype, a form of morphology reporter, as detected with fluorescence intensity signals by HCS Fluorescent Imaging technology.Data from the assay component APR_HepG2_MitoMass_24hr was analyzed into 1 assay endpoint. This assay endpoint, APR_HepG2_MitoMass_24hr, was analyzed with bidirectional fitting relative to DMSO as the negative control and baseline of activity. Using a type of morphology reporter, gain or loss-of-signal activity can be used to understand changes in the signaling. Furthermore, this assay endpoint can be referred to as a primary readout, because this assay has produced multiple assay endpoints where this one serves a signaling function. To generalize the intended target to other relatable targets, this assay endpoint is annotated to the cell morphology intended target family, where the subfamily is organelle conformation.
Cells were treated with dimethyl sulfoxide (DMSO) as a solvent control at a final concentration of 0.5% v/v or with compounds in DMSO with a resulting final DMSO concentration of 0.5% v/v. Compound treatment was done at concentrations of 0.39, 0.78, 1.56, 3.12, 6.24, 12.5, 25, 50, 100, and 200 uM in duplicate on each plate. Cells were treated with compounds for 1, 24, or 72 hr. Carbonyl […] m-chloro-phenylhydrazone (CCCP) and taxol were used as positive controls for mitochondrial function and cytoskeletal stability, respectively; DMSO served as the negative control for this experiment. Cells were fixed by the direct addition of 50 uL formaldehyde in Hank's Balanced Salt Solution (HBSS) to a final concentration of 3.7%. After incubation in the fixation medium for 30 min at room temperature (293-298 K), cells were rinsed twice with HBSS and treated with cell permeabilization buffer (16 uL of 0.5% Triton X-100) for 10 min at room temperature (293-298 K) before labeling. For mitochondrial membrane potential and mitochondrial measurements, pre-fixed cells were incubated with 50 uL of MitoTracker Red CMXRos (Invitrogen) at a concentration of 250 nM for 30 min before fixation. In the remaining cases, post-fixed cells were labeled by incubation with a multiplexed mixture of primary antibodies in HBSS for 60 min at room temperature (293-298 K) to detect immunoreactivity of c-Jun (1:500), phospho-histone H3 (1:100), phospho-histone H2A.x (1:200), p53 (1:400), alpha-tubulin (1:200) and Hoechst 33342 (2 ug/mL). Cells were labeled for multiplexed imaging on two separate plates: a) Hoechst 33342, MitoTracker Red, phospho-histone H3, and alpha-tubulin, and b) Hoechst 33342, phospho-histone H2A.x, and c-Jun. A final rinse with HBSS (50 uL) was performed before analysis. The primary and secondary antibodies for the proteins were phospho-histone H3 (rabbit anti-phospho-histone H3 and FITC-donkey anti-rabbit IgG), phospho-histone H2A.x (mouse anti-phospho-histone H2A.x and FITC-donkey anti-mouse IgG), c-Jun (rabbit anti-phospho-c-Jun and Cy3-donkey anti-rabbit IgG), p53 (sheep anti-p53 and Cy5-donkey anti-sheep IgG), alpha-tubulin (mouse anti-alpha-tubulin and Cy5-donkey anti-mouse IgG). These antibodies are available as the CellCiphr HepG2 assay kit (Millipore).Digital images of each well were captured using a Cellomics ArrayScan VTI (Thermo Scientific Cellomics) (0.8 NA objective, 0.63x optical coupler, and XF-93 filter set) at 20x magnification. The images were acquired using the autofocus feature of the ArrayScan instrument, which entails the following steps. First, the camera focuses on channel 1 (Hoechst 33342), where nuclei are identified. Second, a Z offset of 1 um is used for capturing mitochondria (MitoTracker Red). […]

SMILES	outcome	AC50
CCOCCOC(C)=O	inactive	–
O=C(O)C(F)(F)C(F)(F)C(F)(F)C(F)(F)C(F)(F)F	inactive	–
O=S(=O)(O)C(F)(F)C(F)(F)C(F)(F)C(F)(F)C(F)(F)C(F)(F)F	inactive	–
NS(=O)(=O)C(F)(F)C(F)(F)C(F)(F)C(F)(F)C(F)(F)C(F)(F)C(F)(F)C(F)(F)F	inactive	–
CC(C)(c1ccccc1)c1ccc(O)cc1	inactive	–
N#Cc1ccc(N(CC(N)=O)CC(F)(F)F)cc1C(F)(F)F	inactive	–
Cc1ccccc1O	inactive	–
CN(C)CCO	inactive	–
O=C(NC(=O)c1c(F)cccc1F)Nc1cc(Cl)c(OC(F)(F)C(F)F)c(Cl)c1	inactive	–
c1ccc(-c2ccccc2)cc1	inactive	–
Nn1cnnc1	inactive	–
ClC1=C(Cl)[C@]2(Cl)[C@@H]3[C@H]4C[C@H]([C@@H]5O[C@H]45)[C@@H]3[C@@]1(Cl)C2(Cl)Cl	inactive	–
C[C@]12CCC(=O)C=C1CC[C@@H]1[C@@H]2CC[C@@]2(C)[C@H]1CC[C@]2(C)O	inactive	–
Nc1ccc(-c2ccc(N)cc2)cc1	inactive	–
ClC1=C(Cl)[C@]2(Cl)[C@@H]3[C@@H](Cl)[C@H]4O[C@H]4[C@@H]3C1(Cl)C2(Cl)Cl	inactive	–
CCCCCCCCCc1ccc(O)cc1	inactive	–
Oc1ccc(C(c2ccc(O)cc2)(C(F)(F)F)C(F)(F)F)cc1	inactive	–
Cc1cc(-c2ccc(N)c(C)c2)ccc1N	inactive	–
CCSC(=O)N(CC)C1CCCCC1	inactive	–
CC1=C2C[C@H]3[C@@H](CC=C4C[C@@H](O)CC[C@@]43C)[C@@H]2CC[C@]12O[C@@H]1C[C@H](C)CN[C@H]1[C@H]2C	–	35.4 µM (active)

SMILES	outcome	AC50
CCCCCCCCCC[N+](C)(C)CCCCCCCCCC	inactive	–
CCC(=O)O[C@H]1CC[C@H]2[C@@H]3CCC4=CC(=O)CC[C@]4(C)[C@H]3CC[C@]12C	–	107 µM (active)
CCC(C)(c1ccc(O)cc1)c1ccc(O)cc1	–	127 µM (active)
CC(c1ccc(O)cc1)(c1ccc(O)cc1)c1ccc(O)cc1	–	109 µM (active)
CCCCCCCCOC(=O)c1ccccc1C(=O)OCCCCCCCC	inactive	–
Clc1ccc(Cl)cc1	inactive	–
CO/C=C(/C(=O)OC)c1ccccc1COc1cccc(C(F)(F)F)n1	inactive	–
Cc1cc2c3c(c1)C(c1ccccc1)=N[C@@H](NC(=O)c1ccncc1)C(=O)N3CC2	inactive	–
Cc1ccccc1[N+](=O)[O-]	inactive	–
Cc1ccccc1CO[C@@H]1C[C@@]2(C(C)C)CC[C@]1(C)O2	inactive	–
Cc1cccc([N+](=O)[O-])c1	inactive	–
CC(C)(O)C(=O)Nc1ccc([N+](=O)[O-])c(C(F)(F)F)c1	inactive	–
COc1ccc(O)c(C(C)(C)C)c1	inactive	–
Cc1cc(O)ccc1Cl	inactive	–
Oc1c(Cl)c(Cl)c(Cl)c(Cl)c1Cl	inactive	–
CCCCCCOC(=O)c1ccccc1C(=O)OCCCCCC	inactive	–
Cc1cccc(C)c1N	inactive	–
Clc1ccc(C(Cl)(Cl)Cl)cc1	inactive	–
O=C(N[C@H]1CN2CCC1CC2)c1cc2ccoc2cn1	inactive	–
COS(=O)(=O)OC	inactive	–
